Common to all, as to assay: DAPPL (digital affinity profiling via proximity ligation, sequencing); 10 mM Tris-HCl pH 7.5, 50 mM NaCl, 1 mM DTT, 4% glycerol, room temperature, 30 min; GST-TFs on glutathione beads, 16-mer random dsDNA library, 0.1% formaldehyde crosslink after washing; high values mean tight binding
Common to all, as to settings: protein: recombinant; tags: N-terminal GST; dsDNA, one strand shown

The target in one experiment is T1, ERF (Homo sapiens, UniProt P50548 1-548).
T1 sequence: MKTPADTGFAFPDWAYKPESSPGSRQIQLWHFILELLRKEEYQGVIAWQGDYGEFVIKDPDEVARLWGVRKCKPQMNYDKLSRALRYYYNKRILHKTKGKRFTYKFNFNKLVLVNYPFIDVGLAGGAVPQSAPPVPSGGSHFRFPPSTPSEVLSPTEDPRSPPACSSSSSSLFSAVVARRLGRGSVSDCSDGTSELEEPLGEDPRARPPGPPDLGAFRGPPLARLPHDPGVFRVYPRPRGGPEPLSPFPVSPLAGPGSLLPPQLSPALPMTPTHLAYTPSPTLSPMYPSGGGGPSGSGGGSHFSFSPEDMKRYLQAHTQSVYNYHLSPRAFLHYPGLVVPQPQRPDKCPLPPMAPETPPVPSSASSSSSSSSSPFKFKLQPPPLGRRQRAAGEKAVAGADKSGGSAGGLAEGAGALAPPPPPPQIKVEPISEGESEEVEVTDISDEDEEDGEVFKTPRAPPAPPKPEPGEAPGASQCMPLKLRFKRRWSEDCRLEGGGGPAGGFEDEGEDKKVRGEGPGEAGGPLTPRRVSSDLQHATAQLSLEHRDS
The procedure, abridged: (§1)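 Human transcription factors fused to GST were expressed in yeast, captured on glutathione beads, given DNA barcodes and pooled with a GST-only negative control. Pools were incubated with 200 nmole of a 16-mer random double-stranded DNA library in Tris/NaCl/DTT/glycerol buffer at room temperature for 30 min. They were then washed, crosslinked with 0.1% formaldehyde, proximity-ligated (BsaI/T4 ligase, 1 h, 37 °C), PCR-amplified and sequenced on an Illumina NextSeq500. Binding signal is each 6-mer's read frequency for a factor divided by its frequency for the GST control.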

A further experiment deals with T2, ETV3L (Homo sapiens, UniProt Q6ZN32 1-361).
T2 sequence: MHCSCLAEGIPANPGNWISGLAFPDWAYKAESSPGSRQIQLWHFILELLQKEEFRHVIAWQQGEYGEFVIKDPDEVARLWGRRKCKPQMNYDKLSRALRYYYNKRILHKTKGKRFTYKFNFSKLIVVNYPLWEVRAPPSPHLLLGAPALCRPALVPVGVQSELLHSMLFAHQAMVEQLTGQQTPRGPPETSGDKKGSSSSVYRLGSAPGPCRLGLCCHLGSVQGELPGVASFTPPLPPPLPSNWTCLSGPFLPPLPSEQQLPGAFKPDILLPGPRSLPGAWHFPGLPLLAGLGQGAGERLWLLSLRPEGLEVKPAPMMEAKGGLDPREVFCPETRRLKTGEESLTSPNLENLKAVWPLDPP
The procedure, abridged:
as §1

The target of another experiment is T3, ETS2 (Homo sapiens, UniProt P15036 1-469).
T3 sequence: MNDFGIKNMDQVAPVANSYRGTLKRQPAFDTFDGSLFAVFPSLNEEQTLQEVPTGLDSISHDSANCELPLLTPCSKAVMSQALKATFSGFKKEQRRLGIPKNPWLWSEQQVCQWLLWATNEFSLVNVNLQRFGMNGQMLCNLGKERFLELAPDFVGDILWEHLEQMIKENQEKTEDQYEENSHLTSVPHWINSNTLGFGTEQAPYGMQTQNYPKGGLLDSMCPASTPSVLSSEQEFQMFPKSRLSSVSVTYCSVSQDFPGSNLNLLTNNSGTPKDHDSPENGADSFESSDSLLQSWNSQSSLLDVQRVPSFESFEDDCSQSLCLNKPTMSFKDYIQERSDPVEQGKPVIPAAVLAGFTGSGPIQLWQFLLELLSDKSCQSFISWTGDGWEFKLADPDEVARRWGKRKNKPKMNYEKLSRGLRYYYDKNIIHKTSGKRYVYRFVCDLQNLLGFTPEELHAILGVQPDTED
The procedure, abridged:
as §1

Another experiment addresses T4, SPDEF (Homo sapiens, UniProt O95238 1-335).
T4 sequence: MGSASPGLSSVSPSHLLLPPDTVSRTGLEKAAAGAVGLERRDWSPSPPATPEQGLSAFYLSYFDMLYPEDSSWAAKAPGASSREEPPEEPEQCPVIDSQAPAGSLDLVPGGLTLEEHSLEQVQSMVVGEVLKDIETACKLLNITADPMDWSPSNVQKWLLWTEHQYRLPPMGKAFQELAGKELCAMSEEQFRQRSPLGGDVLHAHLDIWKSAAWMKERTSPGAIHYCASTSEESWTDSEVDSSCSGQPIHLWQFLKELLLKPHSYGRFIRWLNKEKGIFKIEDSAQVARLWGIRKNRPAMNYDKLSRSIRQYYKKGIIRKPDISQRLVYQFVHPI
The procedure, abridged:
as §1

A further experiment deals with T5, ETV7 (Homo sapiens, UniProt Q9Y603 1-341).
T5 sequence: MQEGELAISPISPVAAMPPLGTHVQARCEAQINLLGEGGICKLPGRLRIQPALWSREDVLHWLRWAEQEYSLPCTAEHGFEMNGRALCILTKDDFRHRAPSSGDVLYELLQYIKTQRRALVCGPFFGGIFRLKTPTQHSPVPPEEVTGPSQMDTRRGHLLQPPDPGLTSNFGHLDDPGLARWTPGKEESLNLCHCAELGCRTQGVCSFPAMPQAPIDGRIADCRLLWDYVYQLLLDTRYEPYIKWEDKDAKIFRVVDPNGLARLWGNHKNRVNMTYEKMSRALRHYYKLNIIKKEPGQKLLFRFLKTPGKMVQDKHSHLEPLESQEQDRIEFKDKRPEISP
The procedure, abridged: as §1

Another experiment addresses T6, ELF5 (Homo sapiens, UniProt Q9UKW6-2 1-255).
T6 sequence: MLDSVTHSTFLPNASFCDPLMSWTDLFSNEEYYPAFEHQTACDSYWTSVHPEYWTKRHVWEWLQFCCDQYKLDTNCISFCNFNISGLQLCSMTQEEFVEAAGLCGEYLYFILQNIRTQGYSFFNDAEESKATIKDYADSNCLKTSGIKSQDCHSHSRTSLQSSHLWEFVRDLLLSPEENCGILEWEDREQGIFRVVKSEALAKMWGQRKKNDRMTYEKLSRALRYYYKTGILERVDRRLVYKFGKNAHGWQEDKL
The procedure, abridged: as §1

The target of another experiment is T7, ETV3 (Homo sapiens, UniProt P41162-2 1-143).
T7 sequence: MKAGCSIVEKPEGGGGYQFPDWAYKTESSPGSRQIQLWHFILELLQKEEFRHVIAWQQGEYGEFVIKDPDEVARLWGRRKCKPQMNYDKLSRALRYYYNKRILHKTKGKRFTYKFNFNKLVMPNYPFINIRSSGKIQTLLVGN
The procedure, abridged: as §1

The next experiment addresses ETV6 (Homo sapiens, UniProt P41212 1-452). The procedure, abridged:
as §1

ETV6, sequence (P41212 whole entry): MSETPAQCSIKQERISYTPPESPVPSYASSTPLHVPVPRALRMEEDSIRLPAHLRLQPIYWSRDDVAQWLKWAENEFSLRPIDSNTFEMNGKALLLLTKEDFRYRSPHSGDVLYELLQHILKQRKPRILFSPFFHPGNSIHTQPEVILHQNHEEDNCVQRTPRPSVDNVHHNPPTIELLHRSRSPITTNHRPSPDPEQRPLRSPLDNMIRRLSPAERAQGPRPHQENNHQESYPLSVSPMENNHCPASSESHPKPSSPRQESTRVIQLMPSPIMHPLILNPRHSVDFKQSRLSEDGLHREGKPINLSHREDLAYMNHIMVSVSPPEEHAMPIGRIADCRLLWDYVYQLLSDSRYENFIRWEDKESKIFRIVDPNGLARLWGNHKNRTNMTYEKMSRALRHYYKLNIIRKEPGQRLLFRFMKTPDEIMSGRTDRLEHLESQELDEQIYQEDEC

Take TGCCAT: the binding signal was 1.17 fold enrichment (6-mer frequency, TF over GST control) with ERF; 1.09 fold enrichment (6-mer frequency, TF over GST control) in the experiment with ETV3L; 1.05 fold enrichment (6-mer frequency, TF over GST control) with ETS2; 1.19 fold enrichment (6-mer frequency, TF over GST control) with SPDEF; 1.09 fold enrichment (6-mer frequency, TF over GST control) with ETV7; 1.08 fold enrichment (6-mer frequency, TF over GST control) in the experiment with ELF5. For the same sequence, the binding signal in the experiment with ETV3 was 1.2 fold enrichment (6-mer frequency, TF over GST control); with ETV6, 1.1 fold enrichment (6-mer frequency, TF over GST control).

As for CCTCTG, the binding signal with ERF was 1.65 fold enrichment (6-mer frequency, TF over GST control); in the experiment with ETV3L it was 1.36 fold enrichment (6-mer frequency, TF over GST control); in the experiment with ETS2, 1.42 fold enrichment (6-mer frequency, TF over GST control); in the experiment with SPDEF, 1.54 fold enrichment (6-mer frequency, TF over GST control); with ETV7, 1.79 fold enrichment (6-mer frequency, TF over GST control); in the experiment with ELF5, 1.5 fold enrichment (6-mer frequency, TF over GST control). Further, the binding signal is 1.64 fold enrichment (6-mer frequency, TF over GST control) in the experiment with ETV3 and 1.39 fold enrichment (6-mer frequency, TF over GST control) in the experiment with ETV6.

As for TTATAA, the binding signal with ERF was 1.15 fold enrichment (6-mer frequency, TF over GST control); with ETV3L, 1.19 fold enrichment (6-mer frequency, TF over GST control); in the experiment with ETS2, 1.2 fold enrichment (6-mer frequency, TF over GST control); with SPDEF, 1.17 fold enrichment (6-mer frequency, TF over GST control); with ETV7 it was 1.21 fold enrichment (6-mer frequency, TF over GST control); with ELF5 it was 1.19 fold enrichment (6-mer frequency, TF over GST control). Moreover, the binding signal with ETV3 is 1.16 fold enrichment (6-mer frequency, TF over GST control); with ETV6, 1.19 fold enrichment (6-mer frequency, TF over GST control).

Consider ATTGTC, for which the binding signal was 1.23 fold enrichment (6-mer frequency, TF over GST control) with ERF; 1.14 fold enrichment (6-mer frequency, TF over GST control) with ETV3L; 1.17 fold enrichment (6-mer frequency, TF over GST control) with ETS2; 1.17 fold enrichment (6-mer frequency, TF over GST control) in the experiment with SPDEF; 1.23 fold enrichment (6-mer frequency, TF over GST control) in the experiment with ETV7; 1.2 fold enrichment (6-mer frequency, TF over GST control) in the experiment with ELF5. The binding signal with ETV3 is 1.22 fold enrichment (6-mer frequency, TF over GST control); in the experiment with ETV6, 1.13 fold enrichment (6-mer frequency, TF over GST control).

With TCCGGA, the binding signal with ERF is 2.04 fold enrichment (6-mer frequency, TF over GST control); with ETV3L, 2.42 fold enrichment (6-mer frequency, TF over GST control); with ETS2 it was 2.66 fold enrichment (6-mer frequency, TF over GST control); with SPDEF, 3.16 fold enrichment (6-mer frequency, TF over GST control); with ETV7 it was 2.24 fold enrichment (6-mer frequency, TF over GST control); with ELF5, 3.19 fold enrichment (6-mer frequency, TF over GST control). The binding signal is 2.84 fold enrichment (6-mer frequency, TF over GST control) with ETV3 and 2.7 fold enrichment (6-mer frequency, TF over GST control) in the experiment with ETV6.

Regarding AGTACT, the binding signal is 1.11 fold enrichment (6-mer frequency, TF over GST control) with ERF; 1.12 fold enrichment (6-mer frequency, TF over GST control) with ETV3L; 1.23 fold enrichment (6-mer frequency, TF over GST control) with ETS2; 1.33 fold enrichment (6-mer frequency, TF over GST control) with SPDEF; 1.3 fold enrichment (6-mer frequency, TF over GST control) in the experiment with ETV7; 1.53 fold enrichment (6-mer frequency, TF over GST control) with ELF5. Moreover, the binding signal is 1.28 fold enrichment (6-mer frequency, TF over GST control) with ETV3 and 1.62 fold enrichment (6-mer frequency, TF over GST control) in the experiment with ETV6.

For GTCCAT, the binding signal with ERF is 1.08 fold enrichment (6-mer frequency, TF over GST control); with ETV3L, 1.24 fold enrichment (6-mer frequency, TF over GST control); with ETS2 it was 1.04 fold enrichment (6-mer frequency, TF over GST control); with SPDEF, 1.02 fold enrichment (6-mer frequency, TF over GST control); with ETV7 it was 1.14 fold enrichment (6-mer frequency, TF over GST control); with ELF5 it was 1.07 fold enrichment (6-mer frequency, TF over GST control). The binding signal in the experiment with ETV3 was 1.11 fold enrichment (6-mer frequency, TF over GST control); with ETV6 it was 1.07 fold enrichment (6-mer frequency, TF over GST control).

For the sequence TGCGAC, the binding signal with ERF was 1.22 fold enrichment (6-mer frequency, TF over GST control); with ETV3L, 1.32 fold enrichment (6-mer frequency, TF over GST control); with ETS2, 1.19 fold enrichment (6-mer frequency, TF over GST control); with SPDEF, 1.15 fold enrichment (6-mer frequency, TF over GST control); with ETV7, 1.29 fold enrichment (6-mer frequency, TF over GST control); with ELF5, 1.2 fold enrichment (6-mer frequency, TF over GST control). The binding signal was 1.27 fold enrichment (6-mer frequency, TF over GST control) with ETV3 and 1.28 fold enrichment (6-mer frequency, TF over GST control) with ETV6.

The values above are taken from article PMC7862700, “An all-to-all approach to the identification of sequence-specific readers for epigenetic DNA modifications on cytosine”.
